# Shiga inhibitor: blocks Shiga toxin action in Vero cells. inhibition, % at 38.7 µM. hit rate 9.2% among 290,000. Vero cells, Shiga toxin protein synthesis inhibition reporter. AID 2315; in the data active = inhibition mostly above about 28%, no sharp cut-off; inactive = mostly below about 43%; note: 0% is about no effect
# Pf growth 48h: P. falciparum growth inhibition at 48 hours (one generation) | P. falciparum luciferase growth in erythrocytes, 48 h | Potency, µM (doses to about 28.7 µM), without a hit: at the top dose activity change, negative = inhibition, most hits filed as inhibitors | hit rate 5.9% among 310,000; note: potency is the fitted concentration of half-maximal effect; % is set by controls: 0 for no effect and ±100 for the full control effect
#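 Luciferase-expressing P. falciparum in infected erythrocytes (2% hematocrit, 0.1% parasitemia final) in RPMI 1640/0.5% Albumax were exposed to compound for 48 hours at 37 C, 5% CO2; growth read as luminescence.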
# CHX counter: counter-screen for Shiga toxin inhibitors: cycloheximide protein synthesis inhibition; cell reporter, cycloheximide protein synthesis inhibition counterscreen; max response, %; hit rate 12% among 300,000; in the data active = max response mostly above about 13%, no sharp cut-off; inactive = mostly below about 14%; note: read at 38.3 µM for the half of the compounds with a filed dose; 0% is about no effect
# NS1 inh: influenza NS1 inhibition. Potency, µM (top dose mostly 46.1 µM), for inactives: at the highest dose activity, positive = more growth. hit rate 0.4% among 270,000. AID 2326; calls by dose curve; note: potency is the fitted concentration of half-maximal effect; actives are rising curves; nearly all actives have a fitted effect of over 50% in size
#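 S. cerevisiae expressing influenza A NS1, grown in glucose, washed, then diluted 1:100 into pH 6.0 -URA galactose medium with 23 nl compound. Growth recovery read as OD600; NS1-free strain serves as control.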
# Pf growth 96h: P. falciparum growth inhibition at 96 hour, primary screen for plastid delayed-death inhibitors; P. falciparum luciferase reporter growth, 96 h; AID 504834; hit rate 6.9% among 320,000; Potency, µM (series often up to 28.7 µM), without a hit: top-dose activity change, negative = inhibition, usual class: inhibitors; note: potency is the fitted concentration of half-maximal effect; % is set by controls: 0 for no effect and ±100 for the full control effect
#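 Two parasite generations (96 h, 37 C, 5% CO2) of compound exposure in infected erythrocytes (0.05% parasitemia, 2% hematocrit). Luciferase-reporter P. falciparum; decreased luminescence indicates inhibited growth, aimed at apicoplast-acting delayed death.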
# Numbers without * were called inactive; ? = inconclusive; . = no result shown. An excerpt weighted towards active compounds, which were near 21% of everything screened. Unless noted, calls come from the whole dose curve; as a rule, active = well fitted inhibition curve with a large enough effect; inconclusive = small, poorly fitted or top-dose-only effect, or another doubt; inactive = no such curve, though single readings can be large or run the other way.
SMILES,Shiga inhibitor,Pf growth 48h,CHX counter,NS1 inh,Pf growth 96h
Cc1nc2nc(CSc3ccc(Cl)cc3)cc(=O)n2[nH]1,-8,10%,1,-16%,11%
COc1c(C)cccc1C(=O)Nc1ccc(N2CCOCC2)c(Cl)c1,121*,.,89*,-79%,-27%
CN(CC(O)COc1ccc(OCC(O)CN(C)C2CCCCC2)cc1)C1CCCCC1 (stereo unspecified),23,?,-4,9%,35%
NC(=O)CSc1nc2ccccc2n1-c1ccccc1,-7,-16%,-5,10%,9.3µM*
CCCN1CCC(=NNc2ccc(C(=O)O)cc2)CC1,40*,113%,30*,7%,61%
COc1ccc(NC(=O)c2cccs2)cn1,61*,18%,26*,-49%,102%
O=C(O)CCC(=O)Nc1cccc(-c2nc3ccccc3o2)c1,5,40%,0,8%,-23%
CCOC(=O)N1CCN(C(=O)c2cc3c(s2)-c2ccc(Cl)cc2S(=O)(=O)C3)CC1,15,35%,11,.,-21%
CC(=O)Nc1ccc(Sc2ncnc3scc(-c4ccccc4)c23)cc1,-5,-12%,-8,-10%,?
COc1ccc(N(CC2CO2)S(=O)(=O)c2ccccc2)cc1 (stereo unspecified),-15,6%,10,4%,-20%
COc1ccc(NC(=S)NC(=O)Cc2ccccc2)c(OC)c1,.,-18%,-2,-8%,-15%
C/C(=N\NC(=O)c1c(Br)cnn1C)c1ccc(NC(=O)c2ccc(F)cc2)cc1,86*,20%,43*,-5%,94%
CC(C)CC(=O)Nc1ccc2oc(-c3ccncc3)nc2c1,59*,114%,24*,-12%,?
CCOC(=O)c1c(NC(=O)Cn2nc([N+](=O)[O-])c(Br)c2C)sc2c1CCC(C)C2 (stereo unspecified),-10,-27%,1,3%,0.013µM*
CC(C)c1ccc(NC2CCCN(C(=O)c3ccc(N4CCOCC4)cc3)C2)cc1 (stereo unspecified),-6,-12%,6,-12%,?
Cc1cccc(-n2c(C)cc(/C=C3/C(=N)N4C(c5ccccc5)=CSC4=NC3=O)c2C)c1,-8,3%,0,12%,?
COc1cc(CNCCN2CCOCC2)ccc1OCc1ccc(Cl)cc1Cl,-16,9.3µM*,-7,6%,2.3µM*
O=C(Nc1nc2ccccc2n1CCN1CCOCC1)c1ccc(Cl)cc1,50*,13µM*,12*,2%,?
CC1CCN(CCCOc2ccc(OCc3ccccc3)cc2)CC1,81*,22%,24*,-11%,?
O=C(Nc1ncc([N+](=O)[O-])s1)c1cccs1,27*,140%,37*,-148%,11%
COc1cccc(-c2ncc3ccccc3c2COC(=O)c2cccc(Br)c2)c1,.,?,.,.,4.7µM*
CN(C)CCC(=O)N1c2ccccc2Sc2ccc(Cl)cc21,-6,?,-8,0%,16%
CC(C)C[C@H](NC(=O)c1nc[nH]c1C(=O)N[C@@H](CCCCNC(=O)OC(C)(C)C)C(=O)OC(C)(C)C)C(=O)OCc1ccccc1,7,?,8,?,3.3µM*
Cc1cc(C(=O)NCc2ccco2)c2cc(F)ccc2n1,-1,14%,1,1%,13%
CCOP(=O)(OCC)c1nc(-c2cccc3ccccc23)oc1N1CCCCC1,-7,?,-4,.,?
SMILES,Shiga inhibitor,Pf growth 48h,CHX counter,NS1 inh,Pf growth 96h
Nc1ncccc1OCc1ccc(Cl)c(Cl)c1,56*,105%,47*,-31%,180%
O=C1c2ccccc2C(=O)N1C/C=C/CN1C(=O)c2ccccc2C1=O,-16,108%,1,13%,.
O=C(O)C(C(=O)Oc1ccccc1)C(C(=O)O)C(=O)Oc1ccccc1 (stereo unspecified),.,-11%,.,.,-7%
Brc1ccc(-c2nnc3ccc(N4CCN(c5ccccc5)CC4)nn23)cc1,1,?,-1,-13%,12µM*
NC(=O)CC(NC(=O)Cc1cccc2ccccc12)c1ccc(NC2CCCCCCC2)c([N+](=O)[O-])c1 (stereo unspecified),9,62%,-5,?,2%
O=S(=O)(Nc1ccc(-n2cnnn2)cc1)c1cccs1,.,-4%,.,.,47%
Nc1n[nH]c(=S)n1/N=C1/C(=O)Nc2ccccc21,-8,11%,10,.,38%
N#C/C(=C\c1ccccc1Br)C(=O)NC1CC1,-10,-18%,-3,10%,1.5µM*
Cc1cc2nc(C3CCCN(C(=S)Nc4ccccc4)C3)[nH]c2cc1C (stereo unspecified),59,-11%,35*,12%,1%
O=C1CC(N2CCN(c3ccc(S(=O)(=O)N4CCCC4)cc3)CC2)C(=O)N1c1ccc(F)cc1 (stereo unspecified),13,-9%,1,-21%,.
CC(C)c1ccc(C(=O)NCCCN2CCOCC2)cc1,60,32%,37*,2%,14%
O=C1CCC(=O)N1CCCCCc1nc(-c2ccccc2)no1,64,92%,41*,-15%,.
CCc1sc(C(=O)Nc2nc(C)cs2)cc1C,76*,-84%,26*,-38%,-97%
CC1CCCN(C(=S)NCCc2ccccc2)C1 (stereo unspecified),54*,39%,26*,-80%,60%
O=C(N/N=C/c1ccc(OC(=O)c2cccc(F)c2)cc1)c1cccnc1,22,4%,-3,-11%,17%
COc1ccc(-c2[nH]c(-c3cc(OC)c4c(c3)OCO4)nc2-c2ccccc2)cc1,17,4.1µM*,0,1%,?
Cc1c(-c2ccccc2)oc2c(C(=O)N3CCN(c4ccc([N+](=O)[O-])cc4)CC3)cccc2c1=O,-4,?,7,?,?
Cc1ccc(-n2nnnc2SC(C)C(=O)Nc2ccc(Cl)cn2)cc1 (stereo unspecified),10,?,9,-44%,9.3µM*
CCc1ccc2nc(NC(=O)Cn3cnc4ccccc4c3=O)sc2c1,53*,62%,29*,6%,42%
O=C1NC(=O)N(c2ccccc2)C(=O)/C1=C/c1ccoc1,15,5%,-3,.,12%
Cc1cc(-n2cc(Br)c(=O)[nH]c2=O)nc(-c2ccccc2)n1,-5,?,-4,0%,-7%
CNC(=O)CN(C1CCCCC1)S(=O)(=O)c1ccc(OC)c(Cl)c1,-10,-5%,-2,-2%,.
Cc1cccc(N2CCN(C(=S)NCCc3ccccc3)CC2)c1C,15,16%,17,4%,55%
COc1ccccc1NC(=S)N(Cc1ccco1)Cc1cc2cc(C)c(C)cc2[nH]c1=O,-10,13µM*,-1,16%,2.1µM*
CC(=O)Nc1ccc2nc3ccccc3nc2c1,91*,169%,52*,-58%,219%
COCCN(Cc1cc2ccc(C)cc2[nH]c1=O)S(=O)(=O)c1ccccc1,-8,0%,-4,-19%,?
Cc1cccc2[nH]c(-c3ccc(NC(=O)c4ccco4)cc3)nc12,126*,-45%,32*,-14%,0.41µM*
CC(=O)c1c(C)n(CC(=O)NCc2ccco2)c2ccccc12,-2,?,-3,0%,16%
CCCOP(=O)(c1ccc(N(C)C)cc1)C(O)c1c(Cl)cccc1Cl (stereo unspecified),3,?,-2,-3%,8.3µM*

# High-throughput results as filed in PubChem BioAssay.
